Consider eight compounds from PubChem BioAssay AID1508633 (National Center for Advancing Translational Sciences (NCATS), 2021).

Results filed as inconclusive are left out. Unmarked numbers belong to inactive results. Active and inactive are the calls of the source. The call rests on the fitted dose curve; in most records, active means well fitted inhibition curve with a large enough effect; inconclusive means small, poorly fitted or top-dose-only effect; inactive means no such curve, though single readings can be large or run the other way. Where a SMILES comes first, the peptide text is derived from it. The star is where a group is joined. Cbz = O=C(OCc1ccccc1)*

The test system of the assay is zebrafish ABCB5 (Abcb5) multidrug transporter. The experiment in a line: qHTS for characterization and localization of zebrafish homologs of the human ABCB1 multidrug transporter: ABCB5 transfected cells. As to conditions: CellTiter-Glo luminescence viability, 72 h; series mostly up to 46.1 µM. The gist of the method:
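Empty-vector, P-gp-overexpressing MDR-19 and zebrafish abcb4- or abcb5-transfected cells were exposed to ~90 P-gp substrates at varying concentrations for 72 h at 37C. Viability was read by CellTiter-Glo luminescence; cytotoxic meant inhibitory curve class, >50% maximal response and AC50 < 10 uM.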
For orientation: qHTS replaces the single test concentration by a dilution series.
For `CC(C)C[C@H](NC(=O)[C@H](CCc1ccccc1)NC(=O)CN1CCOCC1)C(=O)N[C@@H](Cc1ccccc1)C(=O)N[C@@H](CC(C)C)C(=O)[C@@]1(C)CO1`, the Potency is 0.166 µM (active). Regarding `C=CCNC1=C2CC(C)CC(OC)C(O)C(C)/C=C(\C)C(OC(N)=O)C(OC)/C=C/C=C(\C)C(=O)NC(=CC1=O)C2=O` (stereo not drawn), the Potency is 11.8 µM (active).

Take `COc1cc(N2CCC(O)CC2)ccc1Nc1nc(Nc2ccccc2S(=O)(=O)C(C)C)c2[nH]cnc2n1`: the Potency result was “inactive”.

Regarding `COc1cc2c(NC3CCN(C(C)C)CC3)nc(N3CCCN(C)CC3)nc2cc1OCCOCCN(C)C`, the Potency result is “inactive”. As to `CC[n+]1c(-c2ccccc2)c2cc(N)ccc2c2ccc(N)cc21`, the Potency is 11.8 µM (active). For `CC(=O)O[C@@H]1C[C@H](O)[C@@]23CO[C@@H](O)C1(C)[C@@H]2C[C@@H](O)[C@]1(C)[C@@H]3C(=O)[C@H](OC(C)=O)[C@@]2(C)[C@H](c3ccoc3)C[C@H]3O[C@]321`, the Potency was 1.05 µM (active). For `C=C1CO[C@@]2(O[C@H]3CC4C5CC=C6C[C@@H](O)C[C@@H](O[C@@H]7OC[C@H](O)[C@H](O[C@@H]8OC[C@@H](O)[C@H](O)[C@H]8O)[C@H]7O[C@@H]7O[C@@H](C)[C@H](OC(C)=O)[C@@H](OC(C)=O)[C@H]7OC(C)=O)[C@]6(C)C5CC[C@]4(C)[C@@H]3[C@@H]2C)[C@@H](O)[C@H]1OC1OC(C)C(O)C(O)C1O` (stereo partly drawn), the activity, negative = inhibition is 3.83% [at 8.96 µM]. Turning to `CC(C)C[C@@H](C=O)NC(=O)[C@H](CC(C)C)NC(=O)[C@H](CC(C)C)NC(=O)OCc1ccccc1` (Cbz-Leu-Leu-Leu-aldehyde), the Potency is 1.18 µM (active).
